We go through 28 compounds from PubChem BioAssay AID784 (The Scripps Research Institute Molecular Screening Center, 2007).

Each structure is given as a SMILES string. Hit rate of the full screen: of about 30,000 compounds, about 130 (0.43%) were called active. No stated cut-off is given here; in the data, active means activation above about 65%; inactive means the rest. The sample as a whole holds a higher share of actives than the screen did.

For the assay, the target named is Lysosomal acid glucosylceramidase (Homo sapiens) (UniProt P04062). Kind of assay: GBA activity enhancers in patient fibroblasts, primary screen, cell-based (AID 784).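 Further: 0% = vehicle wells and 100% = positive control wells.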 To be noted: L444P Gaucher fibroblasts, 4-MU-glucoside fluorescence, 3 days; at 10 µM; stronger effect = higher value.
Chain of Lysosomal acid glucosylceramidase (Homo sapiens) (P04062 whole entry L483P): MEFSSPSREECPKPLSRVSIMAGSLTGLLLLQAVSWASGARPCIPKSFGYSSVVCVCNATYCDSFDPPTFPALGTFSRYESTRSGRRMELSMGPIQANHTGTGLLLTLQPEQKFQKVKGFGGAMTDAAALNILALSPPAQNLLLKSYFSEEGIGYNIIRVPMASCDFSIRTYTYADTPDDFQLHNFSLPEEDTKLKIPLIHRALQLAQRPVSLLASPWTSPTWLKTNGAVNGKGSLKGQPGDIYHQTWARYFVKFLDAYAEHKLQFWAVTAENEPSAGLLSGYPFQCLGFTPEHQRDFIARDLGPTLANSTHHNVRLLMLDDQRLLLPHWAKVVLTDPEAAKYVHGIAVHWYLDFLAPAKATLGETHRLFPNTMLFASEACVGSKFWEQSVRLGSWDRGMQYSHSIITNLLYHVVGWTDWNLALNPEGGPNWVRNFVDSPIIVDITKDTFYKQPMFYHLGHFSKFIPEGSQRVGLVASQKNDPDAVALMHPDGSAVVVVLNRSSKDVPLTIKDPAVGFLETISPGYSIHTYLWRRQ
Regarding `COc1cccc(N(CC(=O)Nc2cccc(N(C)S(C)(=O)=O)c2)S(C)(=O)=O)c1`, the activation was -7.1% (inactive).
Under `Cc1nnc(SCC(=O)N2CCc3ccccc32)n1-c1ccccc1` stands -18.6% (inactive).
The result for `O=C(O)c1ccc(NS(=O)(=O)c2cccc3nsnc23)cc1` reads 1.35% (inactive).
Under `Fc1ccccc1CCNc1nnnn1-c1ccccc1` stands -5.46% (inactive); under `Cn1c(SCC(=O)c2cccs2)nnc1-c1ccco1`, -23% (inactive).
On to `c1ccc(-c2oc3ncnc(N4CCOCC4)c3c2-c2ccccc2)cc1`, for which the activation was -12.4% (inactive).
Under `CS(=O)(=O)N(CC(=O)N1CCN(Cc2ccc3c(c2)OCO3)CC1)c1ccc2c(c1)OCO2` stands -6.7% (inactive); under `CCOC(=O)c1c(C)[nH]c(C(=O)COc2ccc3c(c2)OCO3)c1C`, 6.28% (inactive); under `CCOC(=O)c1cc(-c2nnc(-c3cc(OC)c(OC)c(OC)c3)o2)c(C)nc1C`, -21.7% (inactive).
The result for `COC(=O)[C@@H](NC(=O)NCc1cccc(OC)c1)C(C)C` reads -5.38% (inactive); that for `CCCn1c(SCC(=O)Nc2cccc(C(=O)OCC)c2)nnc1-c1ccoc1C`, -19.7% (inactive); that for `CCOC(=O)c1ccccc1NC(=O)CC1Nc2ccccc2NC1=O` (stereo not drawn), -13.8% (inactive).
As for `Cc1cccc2nc(CNc3ccc(F)cc3)cn12`, the activation was -22.2% (inactive).
The result for `Cc1cc(C)c2c(c1)cc(C)c1nnc(SCC(=O)Nc3cc(C)on3)n12` reads -30.3% (inactive); that for `O=C(COC(=O)c1ccc(Oc2ccccc2)cc1)Nc1nnc(-c2ccccc2)o1`, -9.15% (inactive).
On to `Cc1ccc(-c2nc(COC(=O)c3c(C)noc3C)cs2)cc1`, for which the activation is 4.07% (inactive).
For the compound `Cc1nc2nc3c(cn2n1)C(=O)CC(c1ccccc1)C3` (stereo not drawn), the activation was -10.1% (inactive).
Take `COc1ccc(CCN=C2SCC(=O)N2C)cc1OC`: the activation was -11.5% (inactive).
Under `CCC(C)Sc1nc2c(c(=O)[nH]c(=O)n2C)n1CC(O)COc1cccc2ccccc12` (stereo not drawn) stands -21% (inactive).
Regarding `CCN(CC)S(=O)(=O)c1ccc(NC(=O)CN(c2cccc(F)c2)S(C)(=O)=O)cc1`, the activation is 83.1% (active).
Regarding `COc1cccc(N(CC(=O)Nc2cccc(F)c2)S(C)(=O)=O)c1`, the activation is 4.09% (inactive).
The result for `CCC12CN3CC(CC)(CN(C1)C31C(=O)N(C)c3ccc(C)cc31)C2=O` (stereo not drawn) reads -17.4% (inactive).
The result for `CCOC(=O)CC1C(=O)NCCN1C(=O)COc1ccc(Br)cc1C` (stereo not drawn) reads -21.1% (inactive).
Under `CC(=O)N1CCN(C(=O)c2cccc(S(=O)(=O)Nc3ccc(C)cc3)c2)CC1` stands 5.73% (inactive); under `CC(=O)c1cnc(Nc2nc(C)c3cc(C)ccc3n2)nc1C`, 13.5% (inactive); under `CN(C(=O)CSc1nnnn1-c1ccccc1)C1CCCCC1`, -16.5% (inactive).
For `Cc1ccc(OCc2nc(C#N)c(N3CCCC3)o2)cc1`, the activation was -34.7% (inactive).
As to `CC1CC(c2ccccc2)n2nc(NC(=O)c3cccs3)nc2N1` (stereo not drawn), the activation is -23.6% (inactive).
